# In the supplement of paper PMC11417369:
# The full ranking holds about 25,000 sequences; the median of “ln(normalized median fluorescence intensity)” is about 7.1, and the highest 2% start at about 10. The entries come from a sample that favours the highest values as a whole.
# Test system: PfSIP2 AP2 domain 1 (GST-tagged)
# Assay: gcPBM binding intensity (ln(normalized median fluorescence intensity)); higher = stronger DNA binding
# Outline: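 An Agilent 4 × 180k array carrying primer-extended double-stranded 36-bp intergenic genomic probes and negative controls received GST-tagged P. falciparum DNA-binding domains expressed in E. coli, about 25 μg on average, for 1 h. The binding buffer contained 1× PBS, 1% milk, 0.2 mg/ml BSA, 0.5% salmon testes DNA and 0.03% Triton X-100. Binding intensity is the top Masliner-normalised natural-log median intensity across replicate spots of either probe orientation, read after Alexa488 anti-GST antibody staining and a 488 nm scan.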
row,Sequence,gcPBM binding intensity (ln)
1,ATTTTTTTTTTTTTATGTACATATAGGTGCAAATCA [XGTACX_site6748],11.4
2,AGAACATGCAAACATGCACACAGAAAAAAAAAATAT [CACACA_site8442],8.26
3,TTTAAATACAGACATACACACATACACAGACATATA [CACACA_site4460],6.97
4,GAAATAAAAAGAAATGCATGTAATTTTTTTTTTTTT [TGCATGCA_site928],6.71
5,TTATATAATTTAATAGTGCAATTATATTAATTTTTC,7.73
6,TTAATATAATTAAAATGTACTTATTTGTAAACATTA [XGTACX_site6313],6.78
7,CATAAAAATGAACATACACACATATATTTATTTATA [CACACA_site7222],6.85
8,TTTCTTTTTTTTTAATGTACTTTTTTTATAAAAGGT [XGTACX_site5688],7.27
9,TACCAATGCATAACGGTGCAAAAAAATAAGGAATAA,10.7
10,TTAAAATGAAGAAGTGCACACATATATATATTTATA [CACACA_site8063],10.4
11,AAATATTTATAAATTGCACACAAATAATAACATTAT [CACACA_site8737],7
12,GAAATTTCCCATATTACACACATACTATGATATATA [CACACA_site5987],7.12
13,AATGTACACCCACCCACACACAAACAAATATATATA [CACACA_site5521],7.62
14,TAAAATATATAAAACTGTACATTTTAAAGGCACAAC [XGTACX_site8342],7.55
15,AAAAAAAAAAAAAAAGTGCATTAATAAATTTTAATA,9.57
16,TTTCATAACAAAAAAGTGCAAAATAGCACGAACATT [GTGCAC_site9703],8.82
17,ATTTTGTTATGAAACACACACATATAAATATAAATA [CACACA_site7679],7.26
18,AAAAAAAAAATATTTGAACACACGAGGATATATAAA [CACACA_site139],6.89
19,AACATATATAAATACACACACATATATATATGAAAT [CACACA_site4312],7.05
20,CATATTTACATTAAGTGTACTTATGAATATATATAC [XGTACX_site7962],7.03

row,Sequence,gcPBM binding intensity (ln)
1,ATGGGGAATAATGAATGTACACAAATAAAAAGTTGG [XGTACX_site4015],7.13
2,CATATATAAATATGTATGCACTTTAACAAAATGTAT,7.74
3,TATATATATATATATACATGCATATTTTTTATTTTT [TGCATGCA_site464],9.67
4,ATATGACATAAAACATGTACATGTTCATAAATATAT [XGTACX_site1923],7.07
5,TAAATTTTTAAATACACACATACACCCATACAGACA [CACACA_site548],7.51
6,TGTAGAAATGGGTGCACACACATATAAAATCTATAT [CACACA_site7224],12.2
7,TAGAATAAATTAATTACACACGGAATTATATATATA [CACACA_site1616],7.83
8,TTGTTAAATATTTATAAAATGAATTTAAAATGTACT [CACACA_negctrl_site665],7.05
9,AAAAATAAGATATATACACACATATAAATATAAATA [CACACA_site7396],6.82
10,TATAAATATACAAAGGTGCATAAAAAGTTATGTTTT [GTGCAC_site9832],10.4
11,AGCTATATAAATAATACATGCATTGTTCAGGTATTT [TGCATGCA_site964],6.83
12,AAATATATTTTACATTGTACATGAATAAACTATAAA [XGTACX_site2080],7.05
13,CACCAATTCATATGCACACACATCTGCATATTATAT [CACACA_site1773],7.43
14,CATACATACAGATATACACACATATATAATAATATA [CACACA_site5477],7.14
15,AAATAAAAAGGGTGCACACAAAAATATATATATATA [CACACA_site1728],12.4
16,GATAATCAGAATGGGGTGCAAAGAAAAAAAAAAAAA,11.3
17,AAAAAAAAAAAAAATAGTACAATACCCAAATATAAC [XGTACX_site6684],7.3
18,TCTAACATATCTTTAATACACACTTAAAAAAGTACT [CACACA_site652],7.03
19,TTTTTTTTTTTGTGGGTGCGTTTATAAAAACAGGAA,11.1
20,GAATAAAGGAGAGGCACACATATATATATATATATA [CACACA_site2452],9.61

row,Sequence,gcPBM binding intensity (ln)
1,TATATATTGTTATATACACACATGTATTTAAAAAAT [CACACA_site5737],6.91
2,ATCTAATATATATTCTGTACGTAATTAAAACCACAA [XGTACX_site3152],7.54
3,ACTCTATACATCTAATGTACATGGAAAAAAAAATTC [XGTACX_site733],7.28
4,TTCTTTTCTCTTTTAATCATATTATATAAATGAATA [CACACA_negctrl_site820],7.29
5,AAAAAAAAAAAAAATACACACATATTTTATAGGGGA [CACACA_site3261],7.19
6,TATATTATTAATTAAGCACACATTATTTTTATAATA [CACACA_site3982],6.89
7,ATGTTAATTAATGAGGTGCATTGAATATTTCAATAA,10.6
8,ATATTACAAATATAATGTACAAAATATAAATATGCA [XGTACX_site8106],6.85
9,ATATATATATATAGTGCACACATATAAAATATATAT [CACACA_site8884],10.1
10,TATATATAATTCATACATTTTAAATATATTTATTTA [CACACA_negctrl_site840],7.01
11,AAAATTAAAAAAATAAATACATTATATAATTAAAAA [CACACA_negctrl_site1426],6.77
12,TATATATATATACATTGTACATTATTGATTATAACA [XGTACX_site1678],9.52
13,TTAAAAAAGTAATTAACACACAATAATGTAATGCAT [CACACA_site4176],6.72
14,TCATTTTAAATATGTGTGCACGTTATAATTTACACA,9.54
15,ATATATATATGTTAGGTGCATATATATTTTGTGGAT [GTGCAC_site9964],9.6
16,TGTAGAAATGGGTGCACACACATATATAATATATAT [CACACA_site2507],12.3
17,TGTTAAAAAATGGATGCACACATTAAATAAAAAGTA [CACACA_site1660],8.9
18,AAGGCAAGCACTTAAACATGCATATAATAATATCAT [TGCATGCA_site698],7.36
19,CATGAATATTTTAATGTGCACATTTATCATTATATG,8.69
